The supplement of paper PMC7156485
± gives the standard deviation of the averaged measurements.

test system: HCC1569; test: cell number relative to DMSO (% of DMSO); higher = more cells (less growth inhibition / toxicity); conditions: concentration: 10 µM; 24 h
Summary of the method: (§1)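 H1.0 nuclear intensity or cell number is stated as percent of the plate control, based on the median of replicates, and HCC1569 values were smoothed for positional effects. These came from HCC1569 and TDF cells treated with compounds at 10 µM for 24 h at 37 °C in triplicate, then fixed in 3.7% formaldehyde and stained with a rabbit anti-H1.0 antibody, an AlexaFluor 647 secondary and DAPI.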
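Also: TDF denotes transformed human dermal fibroblasts of mesenchymal origin.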

| SMILES | cell number |
| --- | --- |
| Cc1oncc1C(=O)Nc1ccc(C(F)(F)F)cc1 [Leflunomide] | 103 ± 3.5 |
| CC(C)CCNC(C)C1CCC2C3CC=C4CC(O)CCC4(C)C3CCC12C (stereo not drawn) [22-Azacholesterol] | 104 |
| CC(C)c1cc(C(C)C)c(-c2csc(N(CCN(C)C)Cc3cccnc3)n2)c(C(C)C)c1 | 50.7 |

test system: TDF; test: as above; conditions: concentration: 10 µM; 24 h
Summary of the method: as §1

| SMILES | cell number |
| --- | --- |
| O=c1nc[nH]c2c1ncn2C1CCC(CO)O1 (stereo not drawn) [Didanosine] | 98.9 |
| NCCCC(=O)O | 106 |
| CNc1ncnc2c1ncn2C1OC(CO)C(O)C1O (stereo not drawn) [N6-Methyladenosine] | 106 |
| Brc1c(Br)c(Br)c2n[nH]nc2c1Br [TBB - 4,5,6,7-Tetrabromobenzotriazole] | 96.4 |
| Cn1c(=O)c2c(ncn2Cc2ccc(C(C)(C)C)cc2)n(C)c1=O | 71.4 |
| O=C1Nc2cc(Br)ccc2C1=C1N=c2ccccc2=C1NO [(2'Z,3'E)-6-Bromoindirubin-3'-oxime] | 61.4 |
| COc1ccc(C2CC(=O)c3c(O)cc(OC4OC(CO)C(O)C(O)C4OC4OC(C)C(O)C(O)C4O)cc3O2)cc1O (stereo not drawn) [Neohesperidin] | 104 |
| CCCCCCCCCCCC=CCCCCCC(=O)O [7(E)-Nonadecenoic acid] | 104 |
| CCCCNC(=O)NS(=O)(=O)c1ccc(C)cc1 [Tolbutamide] | 108 ± 11 |
| CCCCCC=CCC1OC1C(O)C=CCC=CCCCC(=O)O (stereo not drawn) [Hepoxilin B3] | 95 |
| CCN(CC)CCNC(=O)c1c(C)[nH]c(C=C2C(=O)Nc3ccc(F)cc32)c1C [Sunitinib] | 58.7 |
| O=C(c1ccccc1)c1ccc(N2CCOCC2)cc1O [DNA-PK Inhibitor V] | 95.7 |
| CCN1CCN(C(=O)NC(C(=O)NC2C(=O)N3C(C(=O)O)=C(CSc4nnnn4C)CSC23)c2ccc(O)cc2)C(=O)C1=O (stereo not drawn) [Cefoperazone acid] | 103 |
| CCCCCC=CCC=CCC=CC=CC1CCCC(=O)O1 (racemic) | 97 |
| Cn1c(-c2ccc3c(c2)OCO3)cc(=O)c2ccccc21 [Graveoline] | 99.8 |
| CCc1nn(CCCN2CCN(c3cccc(Cl)c3)CC2)c(=O)n1CCOc1ccccc1 | 95 |
| O[C@@H]1[C@@H](O)[C@H](OC/C=C/c2ccccc2)O[C@H](CO[C@@H]2OC[C@H](O)[C@H](O)[C@H]2O)[C@H]1O | 103 |
| Cc1ccc(S(=O)(=O)NC(=O)NN2CCCCCC2)cc1 [Tolazamide] | 111.1 ± 0.38 |

| SMILES | cell number |
| --- | --- |
| Cc1c(C)c2c(c(C)c1OC(=O)CCC(=O)O)CCC(C)(CCCC(C)CCCC(C)CCCC(C)C)O2 (stereo not drawn) [Tocopherol succinate] | 109 |
| CCCCCCC=CCCCCCCCCC(=O)O [10(E)-Heptadecenoic acid] | 95.4 |
| COc1ccc(-c2nn3c(-c4ccccn4)nnc3s2)cc1OC | 103 |
| CCCCCCCCCC(=O)O [Decanoic acid] | 95.3 |
| Cc1cnc(Nc2ccc(N3CCN(C)CC3)cc2)nc1Nc1cccc(S(=O)(=O)NC(C)(C)C)c1 | 98.6 |
| CCCC(CCC)C(=O)O [Valproic acid] | 111 |
| CN(C)CCC(c1ccc(Br)cc1)c1ccccn1.O=C(O)C=CC(=O)O (single isomer, unassigned; (+)) [(+)-Brompheniramine maleate] | 79.5 |
| C=CC1CN2CCC1CC2C(O)c1ccnc2ccc(OC)cc12.Cl.O (stereo not drawn) | 90.1 |
| N[C@@H](Cc1ccc(O)c(I)c1)C(=O)O [3-Iodo-L-tyrosine] | 110 |
| CC(N)=NCCC[C@H](N)C(=O)O.Cl [L-N5-(1-Iminoethyl)ornithine hydrochloride] | 108 |
| Cc1cn2cc(C(=O)N(C)CCO)cc(N[C@@H]3CCOc4cccc(C)c43)c2n1 | 104 |
| CC=CC(=O)N(CC)c1ccccc1C [Crotamiton] | 98.5 |
| Clc1ccc(C(Cn2ccnc2)OCc2csc3c(Cl)cccc23)c(Cl)c1.O=[N+]([O-])O (stereo not drawn) | 100 |
| C#CCCCCCCCCCCCCCCCC(=O)O [17-Octadecynoic acid] | 99.7 |
| CC1COc2c(C3(N)CC3)c(F)cc3c(=O)c(C(=O)O)cn1c23 (stereo not drawn) [Pazufloxacin] | 110 |
| CCCCCCCCc1ccc(CCC(N)(CO)CO)cc1.Cl | 17.4 |
| COc1ccc2cc1Oc1ccc(cc1)CC1c3cc(c(OC)cc3CCN1C)Oc1c(OC)c(OC)c(OC)c3c1C(C2)N(C)CC3 (stereo not drawn) [Hernandezine] | 93 |
